Experimental findings from PubChem BioAssay (Tox21) are described below.

Where “and” joins values, the source holds several entries; their conditions need not be identical. Equal entries are not always repeated. Inconclusive results are not listed. A call without a number means that no potency is given here. Calls of active or inactive are those of the source. Unless noted, the call rests on the fitted dose curve; in most records, active means well fitted curve in the direction sought with a large enough effect in the repeat runs; inconclusive means weak or mixed curves; inactive means no such curve, though single readings can be large; an effect the other way counts as inactive or inconclusive.

Chain of Androgen receptor (Homo sapiens) (P10275 whole entry, looked up): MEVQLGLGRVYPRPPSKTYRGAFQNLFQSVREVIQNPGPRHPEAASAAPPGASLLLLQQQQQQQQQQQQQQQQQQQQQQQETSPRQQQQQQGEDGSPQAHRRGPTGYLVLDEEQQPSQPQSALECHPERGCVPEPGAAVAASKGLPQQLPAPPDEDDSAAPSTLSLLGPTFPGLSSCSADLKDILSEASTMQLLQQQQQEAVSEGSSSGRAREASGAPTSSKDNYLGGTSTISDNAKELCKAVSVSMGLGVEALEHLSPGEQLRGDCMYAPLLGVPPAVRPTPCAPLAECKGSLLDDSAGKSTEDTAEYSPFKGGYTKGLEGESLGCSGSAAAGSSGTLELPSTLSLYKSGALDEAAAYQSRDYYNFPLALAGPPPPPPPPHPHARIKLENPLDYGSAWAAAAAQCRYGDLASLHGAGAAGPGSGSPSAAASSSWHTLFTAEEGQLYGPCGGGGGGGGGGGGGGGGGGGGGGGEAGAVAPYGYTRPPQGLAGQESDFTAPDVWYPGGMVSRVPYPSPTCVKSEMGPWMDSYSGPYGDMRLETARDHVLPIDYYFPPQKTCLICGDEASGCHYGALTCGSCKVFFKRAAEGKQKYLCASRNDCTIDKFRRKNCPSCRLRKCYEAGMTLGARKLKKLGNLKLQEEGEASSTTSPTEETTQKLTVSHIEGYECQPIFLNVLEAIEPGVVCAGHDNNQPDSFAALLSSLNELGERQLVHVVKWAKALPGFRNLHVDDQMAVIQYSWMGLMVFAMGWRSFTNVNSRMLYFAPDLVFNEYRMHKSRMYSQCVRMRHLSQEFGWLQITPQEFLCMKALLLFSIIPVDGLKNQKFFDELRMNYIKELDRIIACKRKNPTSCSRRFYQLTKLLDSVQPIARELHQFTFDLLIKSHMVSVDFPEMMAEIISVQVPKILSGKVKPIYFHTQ

System in the first test: not listed separately
The experiment in a line: qHTS assay for identifying genotoxic compounds that show differential cytotoxicity against isogenic chicken DT40 cell lines with known DNA damage response pathways - Rad54/Ku70 mutant cell line (AID 743015). Further: nearly all actives have a fitted effect of over 60% in size. Further: potency means the concentration at half of the fitted maximal effect. Conditions: DT40 Rad54/Ku70 mutant viability, CellTiter-Glo, 40 h; series mostly up to 66.8 µM. In general terms: Quantitative high-throughput screening tests each substance at several concentrations.
Take `CN(C)C(=S)SSC(=S)N(C)C`: the Potency was 106 nM (active) and 135 nM (active) and 19.3 nM (active).

As to `Oc1ccc2[nH]cc(CCCCN3CC=C(c4ccccc4)CC3)c2c1`, the Potency is 7.5 µM (active).

On to `CCOP(=S)(OCC)Oc1cc(C)nc(N(CC)CC)n1`, for which the Potency is 27.3 µM (active).

As to `C=CCOC(=O)c1ccccc1N`, the Potency entry is “inactive”.

With `CC1(C)[C@H](/C=C2\CCSC2=O)[C@@H]1C(=O)OCc1coc(Cc2ccccc2)c1`, the Potency is 10.9 µM (active).

For `Nc1ccccc1-c1ccccc1`, the Potency entry was “inactive”.

System in another test: not listed separately
The experiment in a line: qHTS assay to identify small molecule antagonists of the androgen receptor (AR) signaling pathway - cell viability counter screen (AID 743033; further: nearly all actives have a fitted effect of over 45% in size; further: potency means the concentration at half of the fitted maximal effect). The settings on record: AR-bla HEK293 viability, CellTiter-Glo luminescence, 16 h; series mostly up to 58.5 µM.
With `CSC(=O)c1c(C(F)F)nc(C(F)(F)F)c(C(=O)SC)c1CC(C)C`, the Potency result was “inactive”.

In the case of `CCOP(=O)(OCC)Oc1cc(C)nc(C(C)C)n1`, the Potency entry is “inactive”.

Regarding `Clc1ccc(C(Cl)(Cl)Cl)cc1Cl`, the Potency entry is “inactive”.

Consider `CC(Cc1ccc2c(c1)OCO2)NO` (centres undefined), for which the Potency entry was “inactive”.

Consider `C[C@H]1[C@H](c2ccc(Cl)cc2)SC(=O)N1C(=O)NC1CCCCC1`, for which the Potency entry is “inactive”.

With `C[N+]1(C)[C@@H]2CC[C@H]1CC(OC(=O)C(CO)c1ccccc1)C2` (some centres undefined), the Potency entry is “inactive”.

Regarding `O=C(O)CCCCCCNC1c2ccccc2CCc2ccccc21`, the Potency result was “inactive”.

Take `Cc1cnc2c(C(=O)O)c(Cl)ccc2c1`: the Potency entry is “inactive”.

With `C#CCO`, the Potency entry is “inactive”.

`CCCCCCCc1ccc(O)cc1`: the Potency entry was “inactive”.

In the case of `CC1=C2C[C@H]3[C@@H](CC=C4C[C@@H](O)CC[C@@]43C)[C@@H]2CC[C@]12O[C@@H]1C[C@H](C)CN[C@H]1[C@H]2C`, the Potency result was “inactive”.

Take `FC(F)C(F)(F)OCC(Cn1cncn1)c1ccc(Cl)cc1Cl` (centres undefined): the Potency was 54.6 µM (active).

For the compound `COC(=O)/C=C(\C)OP(=O)(OC)OC`, the Potency result was “inactive”.

Consider `CCN(CC)Cc1nccn1-c1ccc([N+](=O)[O-])cc1C(=O)c1ccccc1Cl`, for which the Potency result is “inactive”.

`NC1CCC(CC2CCC(N)CC2)CC1` (centres undefined): the Potency entry is “inactive”.

In the case of `CCCCC(CC)COC(=O)c1ccccc1C(=O)OCC(CC)CCCC` (centres undefined), the Potency entry is “inactive”.

Take `CCN(CC)CCc1c[nH]c2ccccc12`: the Potency entry is “inactive”.

In the case of `CN(C)C(=S)SSC(=S)N(C)C`, the Potency was 535 nM (active) and 85.9 nM (active) and 34.7 nM (active).

`COc1ccc2[nH]cc(CCN(C(C)C)C(C)C)c2c1`: the Potency entry was “inactive”.

On to `C=CCOC(=O)c1ccccc1N`, for which the Potency entry was “inactive”.

As for `CC1(C)[C@H](/C=C2\CCSC2=O)[C@@H]1C(=O)OCc1coc(Cc2ccccc2)c1`, the Potency entry was “inactive”.

On to `Nc1ccccc1-c1ccccc1`, for which the Potency entry is “inactive”.

The target in another test is Androgen receptor (Homo sapiens) (UniProt P10275). The experiment in a line: qHTS assay to identify small molecule antagonists of the androgen receptor (AR) signaling pathway (AID 743035; active means well fitted inhibition curve with a large enough effect in the signal ratio in the repeat runs, not every such curve was filed as active; the % refers to the signal ratio). Conditions: HEK293 AR-UAS-bla, R1881-stimulated, beta-lactamase FRET, 16 h; series mostly up to 58.5 µM. The procedure, abridged:
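Fluorescence from a beta-lactamase FRET substrate (LiveBLAzer B/G, 2 h, room temperature) measured inhibition of R1881-stimulated signaling in GeneBLAzer AR-UAS-bla HEK293 cells exposed to compound for 16 h at 37C.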
For `S=C=NCCc1ccccc1`, the Potency result was “inactive”.

For the compound `CCOP(=S)(OCC)Oc1cc(C)nc(N(CC)CC)n1`, the Potency entry is “inactive”.

`C=CCOC(=O)c1ccccc1N`: the Potency entry was “inactive”.

For a further test the target is unchanged. The experiment in a line: qHTS assay to identify small molecule agonists of the androgen receptor (AR) signaling pathway (AID 743036; active means well fitted activation curve with a large enough effect in the signal ratio in the repeat runs, with a control signal flat, not every such curve was filed as active; the % refers to the signal ratio). The settings on record: HEK293 AR-UAS-bla GripTite, beta-lactamase FRET ratio, 16 h; series mostly up to 62.4 µM. The procedure, abridged:
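AR-bla HEK293 cells, 2,000/well; 4 h preincubation 37C/5% CO2; compound (DMSO) 16 h at 37C; LiveBLAzer B/G FRET substrate 2 h RT; fluorescence intensity read-out.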
Regarding `C[C@H]1[C@H](c2ccc(Cl)cc2)SC(=O)N1C(=O)NC1CCCCC1`, the outcome was inactive.

For the compound `CCCCCCCc1ccc(O)cc1`, the result was inactive.

For `CC1=C2C[C@H]3[C@@H](CC=C4C[C@@H](O)CC[C@@]43C)[C@@H]2CC[C@]12O[C@@H]1C[C@H](C)CN[C@H]1[C@H]2C`, the result was inactive.

Turning to `CCOP(=S)(OCC)Oc1cc(C)nc(N(CC)CC)n1`, the result was inactive.

On to `C=CCOC(=O)c1ccccc1N`, for which the result was inactive.

A further test shares this target. The experiment in a line: qHTS assay to identify small molecule agonists of the androgen receptor (AR) signaling pathway using the MDA cell line (AID 743040; further: nearly all actives have a fitted effect of over 20% in size). The settings on record: MDA-kb2 AR-luc cells, MMTV luciferase, 16 h, stronger effect = higher value; series mostly up to 70.3 µM. The procedure, abridged: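 MDA-kb2 breast carcinoma cells carrying MMTV-luciferase (responsive to AR and GR), plated 5 h then treated 16 h with compounds at 37C, 0% CO2. Read-out was ONE-Glo luminescence after 30 min at room temperature.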
Regarding `C[C@H]1[C@H](c2ccc(Cl)cc2)SC(=O)N1C(=O)NC1CCCCC1`, the outcome was inactive.

With `CCOP(=O)(OCC)Oc1nc(Cl)c(Cl)cc1Cl`, the compound was called inactive.

For the compound `CCCCCCCc1ccc(O)cc1`, the compound was classed as inactive.

Take `S=C=NCCc1ccccc1`: the compound was called inactive.

Turning to `CC1=C2C[C@H]3[C@@H](CC=C4C[C@@H](O)CC[C@@]43C)[C@@H]2CC[C@]12O[C@@H]1C[C@H](C)CN[C@H]1[C@H]2C`, the result was inactive.

Consider `CN(C)C(=S)SSC(=S)N(C)C`, for which the compound was classed as inactive.

As for `CCOP(=S)(OCC)Oc1cc(C)nc(N(CC)CC)n1`, the compound was classed as inactive.

`C=CCOC(=O)c1ccccc1N`: the call was inactive.

System in the next test: not listed separately
The experiment in a line: qHTS assay to identify small molecule antagonists of the androgen receptor (AR) signaling pathway using the MDA cell line - cell viability counter screen (AID 743041; further: nearly all actives have a fitted effect of over 45% in size; further: potency means the concentration at half of the fitted maximal effect). Conditions: MDA-kb2 viability, CellTiter-Fluor, 16 h, cells co-treated with R1881 androgen agonist; series mostly up to 70.3 µM. Put shortly:
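MDA-kb2 AR-luc cells (MMTV-luciferase, AR/GR responsive) treated with compounds plus R1881 agonist for 16 h at 37C. CellTiter-Fluor added at 15.5 h; fluorescence read after 30 min in the same wells.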
For `CSC(=O)c1c(C(F)F)nc(C(F)(F)F)c(C(=O)SC)c1CC(C)C`, the Potency entry was “inactive”.

On to `CCOP(=O)(OCC)Oc1cc(C)nc(C(C)C)n1`, for which the Potency result is “inactive”.

For `CCC1COC(Cn2cncn2)(c2ccc(Cl)cc2Cl)O1` (centres undefined), the Potency entry was “inactive”.

In the case of `Clc1ccc(C(Cl)(Cl)Cl)cc1Cl`, the Potency entry was “inactive”.

With `ClCBr`, the Potency result is “inactive”.

As for `CC(Cc1ccc2c(c1)OCO2)NO` (centres undefined), the Potency result is “inactive”.

For the compound `CCOP(=O)(OCC)Oc1nc(Cl)c(Cl)cc1Cl`, the Potency result was “inactive”.

For `C[N+]1(C)[C@@H]2CC[C@H]1CC(OC(=O)C(CO)c1ccccc1)C2` (some centres undefined), the Potency entry is “inactive”.

Turning to `CCOP(=S)(NC(C)C)Oc1ccccc1C(=O)OC(C)C` (centres undefined), the Potency was 61.1 µM (active).

As for `O=C(O)CCCCCCNC1c2ccccc2CCc2ccccc21`, the Potency entry was “inactive”.

With `Cc1cnc2c(C(=O)O)c(Cl)ccc2c1`, the Potency entry is “inactive”.

Regarding `C#CCO`, the Potency result is “inactive”.

In the case of `CCCCCCCc1ccc(O)cc1`, the Potency result was “inactive”.

Consider `CC1=C2C[C@H]3[C@@H](CC=C4C[C@@H](O)CC[C@@]43C)[C@@H]2CC[C@]12O[C@@H]1C[C@H](C)CN[C@H]1[C@H]2C`, for which the Potency result is “inactive”.

`CCCCN(CCCC)C(=S)[S-].CCCCN(CCCC)C(=S)[S-].[Ni+2]`: the Potency entry was “inactive”.

Regarding `COC(=O)/C=C(\C)OP(=O)(OC)OC`, the Potency result was “inactive”.

Turning to `CCN(CC)Cc1nccn1-c1ccc([N+](=O)[O-])cc1C(=O)c1ccccc1Cl`, the Potency result is “inactive”.

Take `NC1CCC(CC2CCC(N)CC2)CC1` (centres undefined): the Potency is 47.7 µM (active).

With `Clc1ccc(C(c2ccc(Cl)cc2)C(Cl)Cl)cc1`, the Potency entry is “inactive”.

As for `CCN(CC)CCc1c[nH]c2ccccc12`, the Potency result was “inactive”.

As for `c1ccc(Nc2ccc(Nc3ccccc3)cc2)cc1`, the Potency result was “inactive”.

Regarding `CCOP(=S)(OCC)Oc1cc(C)nc(N(CC)CC)n1`, the Potency result is “inactive”.

On to `C=CCOC(=O)c1ccccc1N`, for which the Potency result is “inactive”.

For the compound `CC1(C)[C@H](/C=C2\CCSC2=O)[C@@H]1C(=O)OCc1coc(Cc2ccccc2)c1`, the Potency entry was “inactive”.

In the case of `Nc1ccccc1-c1ccccc1`, the Potency result is “inactive”.
